Among all 310,000 compounds or so, about 14,000 (4.5%) showed an effect of 50% or more. The effect is printed as a negative number. The sample as a whole holds a higher share of strong results than the screen did.
target: human ether-à-go-go-related gene (hERG) potassium channel (human, UniProt Q12809); assay: primary screen, population patch clamp on CHO cells stably expressing hERG; higher = less effect of the substance
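Further: peak tail current of the secondary pulse compared with the same well before compound.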

Chain of human ether-à-go-go-related gene (hERG) potassium channel (Q12809 whole entry, looked up): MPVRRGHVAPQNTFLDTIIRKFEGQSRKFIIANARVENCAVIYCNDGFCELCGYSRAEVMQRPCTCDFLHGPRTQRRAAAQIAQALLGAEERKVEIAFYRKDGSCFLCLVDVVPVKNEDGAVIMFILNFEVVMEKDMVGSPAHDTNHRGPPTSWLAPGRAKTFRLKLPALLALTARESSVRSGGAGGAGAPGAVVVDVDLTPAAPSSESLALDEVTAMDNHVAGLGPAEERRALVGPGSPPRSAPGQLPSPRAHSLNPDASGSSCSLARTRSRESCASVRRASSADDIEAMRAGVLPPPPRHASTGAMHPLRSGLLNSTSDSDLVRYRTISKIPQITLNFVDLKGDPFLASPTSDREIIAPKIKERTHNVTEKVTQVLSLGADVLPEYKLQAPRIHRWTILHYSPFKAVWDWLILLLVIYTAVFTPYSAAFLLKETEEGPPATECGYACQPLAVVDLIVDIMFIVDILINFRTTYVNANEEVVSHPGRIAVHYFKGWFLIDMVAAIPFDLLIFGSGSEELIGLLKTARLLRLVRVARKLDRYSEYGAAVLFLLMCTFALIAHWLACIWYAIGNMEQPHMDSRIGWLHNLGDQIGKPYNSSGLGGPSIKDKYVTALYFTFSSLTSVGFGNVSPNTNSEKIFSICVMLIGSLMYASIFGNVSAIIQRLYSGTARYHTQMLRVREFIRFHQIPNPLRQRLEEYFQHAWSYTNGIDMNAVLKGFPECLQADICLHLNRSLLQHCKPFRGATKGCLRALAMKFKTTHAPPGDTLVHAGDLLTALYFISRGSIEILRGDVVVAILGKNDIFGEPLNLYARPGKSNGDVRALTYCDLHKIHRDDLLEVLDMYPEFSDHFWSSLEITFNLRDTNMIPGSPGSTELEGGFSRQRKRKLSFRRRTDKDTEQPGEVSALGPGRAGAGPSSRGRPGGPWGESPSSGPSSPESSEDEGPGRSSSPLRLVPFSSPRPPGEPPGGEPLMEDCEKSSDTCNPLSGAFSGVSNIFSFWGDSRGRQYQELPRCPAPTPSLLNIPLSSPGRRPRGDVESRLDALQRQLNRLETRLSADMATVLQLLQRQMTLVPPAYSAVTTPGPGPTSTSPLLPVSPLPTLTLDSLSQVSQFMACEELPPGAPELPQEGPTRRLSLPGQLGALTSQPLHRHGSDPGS

Row | SMILES | hERG current change (%, negative = inhibition) at 10uM
1 | CCCOc1cccc(C2C(C(=O)c3ccc(C)o3)=C(O)C(=O)N2CCN2CCOCC2)c1 (stereo not drawn) | 10.5%
2 | N#Cc1ccc(NC(=O)c2cc(S(=O)(=O)N3CCOCC3)ccc2N2CCCC2)cc1 | -80.4%
3 | c1ccc(Oc2cccc(OCCn3cncn3)c2)cc1 | -12.7%
4 | Cc1cccnc1NC(=O)c1ccc(Br)o1 | 32.6%
5 | O=C(NCC(=O)N1CCC(Cc2ccccc2)CC1)c1ccc(Cl)cc1 | -23.3%
6 | Cc1cc(-c2ccccc2)nc(SCc2ccc(C(=O)O)cc2)n1 | 23.8%
7 | O=C(CN1C(=O)C(c2ccc(F)cc2)=NC12CCCC2)Nc1ccc(F)cc1 | -5.39%
8 | Cn1c2c(c(=O)n(C)c1=O)CN(CC1CCCO1)CN2 (stereo not drawn) | 9.87%
9 | COc1ccc(NC(=O)c2ccc(Cl)nc2)cc1S(=O)(=O)N1CCOCC1 | -10.5%
10 | COCCn1nnnc1C(c1ccc2ncccc2c1)N1CCN(c2ccccc2F)CC1 (stereo not drawn) | -19.4%
11 | COCc1ccc(CN2CCC(N3CCC(C(=O)N4CCCC4)CC3)CC2)o1 | 8.86%
12 | CCn1cc(CN2CCC(C(=O)Nc3cccc(-c4cccc(OC)c4)c3)CC2)cn1 | -49.8%
13 | CCOc1ccc(CCNC(=O)c2ccc(CS(=O)Cc3ccc(Cl)cc3)o2)cc1 (stereo not drawn) | -14.1%
14 | CCOC(=O)N1CCN(C(=O)CCn2c(=S)[nH]c3cc(OCC)c(OCC)cc3c2=O)CC1 | -7.21%
15 | Cc1ccc(C(=O)N/C(=C\c2ccco2)C(=O)NCCN2CCOCC2)cc1C | -3.01%
16 | CC(C)(C)OC(=O)N[C@@H](Cc1c[nH]c2ccccc12)c1nnc(SCC(N)=O)o1 | -3.96%
17 | Cc1ccc2nc(COc3ccc(Cl)cc3)cc(=O)n2c1 | 15%
18 | O=[N+]([O-])c1ccc2c(c1Nc1ccccc1Cl)=NC1(CCCCC1)N=2 | 3.29%
19 | O=C(c1cc(=O)[nH]c2ccccc12)N1CCN(c2cccc(C(F)(F)F)c2)CC1 | -27.1%
20 | Cl.O=S(=O)(NCC(c1ccco1)N1CCCCC1)c1cccc(C(F)(F)F)c1 (stereo not drawn) | -57.7%
21 | Cc1cccc(N2CCc3c2nc2ccccc2c3N)c1.O=C(O)C(=O)O | -53.7%
22 | O=C1NC(c2ccccc2)=C(c2ccc3ccccc3n2)C(c2ccccc2)N1 (stereo not drawn) | 6.13%
23 | CCOC(=O)C1CCN(C(=O)c2cc3c(=O)n4cccc(C)c4nc3s2)CC1 | -15.5%
24 | CN(C)S(=O)(=O)c1cccc(NC(=O)c2cncc(Br)c2)c1 | -3.39%
